From PubChem
D1 ag: human D1 receptor agonism; P21728; HEK293 T-REx D1 cells, calcium flux, agonist mode; activation, % at 2 µM; actives 1% (n = 360,000); AID 504660; further: 0% is about no effect
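Inducible HEK293 T-REx D1 cells, force-coupled to calcium signalling, were plated at 4000 cells/well with tetracycline and held overnight at 30 C. After no-wash calcium dye loading, compound-evoked calcium rise over 180 s flagged agonists.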
D1 antagonist: antagonists of human D1 dopamine receptor. HEK293 TREx D1 cells, calcium flux, dopamine EC80; hits give low values. activity change, negative = inhibition, % at 10 µM. P21728. actives 3.2% (n = 360,000); in the data active means activity change below about -30%; further: on the % scale 0 is the no-effect control and ±100 the full control effect
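Cells carrying a force-coupled, tetracycline-inducible human D1 receptor report calcium flux. Each well gets a 10 s baseline, compound with 180 s monitoring, then an EC80 dopamine stimulus with a second 180 s kinetic read.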
TRHR PAM: allosteric enhancers of human TRH receptor. actives 0.66% (n = 360,000). TRHR cells, fluo-8 calcium fluorescence, EC20 TRH enhancement. enhancement, % at 2 µM; in the data active means enhancement above about 30%; further: 0% is about no effect
Target sequence (P34981 whole entry, looked up): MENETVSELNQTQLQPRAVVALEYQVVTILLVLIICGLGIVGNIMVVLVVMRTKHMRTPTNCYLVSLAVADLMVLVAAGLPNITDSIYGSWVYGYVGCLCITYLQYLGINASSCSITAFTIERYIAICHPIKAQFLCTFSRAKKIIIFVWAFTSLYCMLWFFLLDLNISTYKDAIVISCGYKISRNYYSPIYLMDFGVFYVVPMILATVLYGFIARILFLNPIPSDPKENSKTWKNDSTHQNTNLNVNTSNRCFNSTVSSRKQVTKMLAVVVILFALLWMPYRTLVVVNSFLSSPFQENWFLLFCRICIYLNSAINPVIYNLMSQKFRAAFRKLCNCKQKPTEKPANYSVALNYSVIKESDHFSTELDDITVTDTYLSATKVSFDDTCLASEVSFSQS
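Enhancer read-out: after compound pinning and an initial kinetic agonist-mode read, an EC20 of TRH (10 nM final) was injected and fluo-8 calcium signal (Ex 480/Em 530) followed at 1 s/cycle for 100 cycles in TRHR-expressing cells.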
TRHR agonist: agonists of human TRH receptor; AID 493084; P34981; TRHR cells, calcium flux fluo-8, FDSS agonist mode; activation, % at 2 µM; actives 0.18% (n = 360,000); further: 0% is about no effect
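Agonist-mode FDSS calcium read (Ex 480/Em 530, 1 s cycles) in 1536-well TRHR cells with fluo-8 dye, after 10-cycle baseline and 23 nL compound addition; TRH at EC20 (10 nM final) added afterwards for the enhancer phase.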
D1 potentiator: potentiators of human D1 dopamine receptor | HEK293 TREx D1 cells, calcium flux, dopamine EC20 potentiation | actives 0.036% (n = 360,000) | P21728 | potentiation, % at 10 µM | AID 504651; in the data active means potentiation above about 30%; further: 0% is about no effect
An asterisk follows results filed as active; ! = repeats disagree. Hits are enriched below; roughly 4.6% of the tested compounds scored in any of these assays. Unless noted, no stated cut-off is given here; in the data, active means activation above about 30%; inactive means the rest.

SMILES	D1 ag	D1 antagonist	TRHR PAM	TRHR agonist	D1 potentiator
COCCCNC(=O)C1CCN(c2nc3ccc(Cl)cc3[nH]2)CC1	0	-8	7	0	-3
COC(=O)c1ccc(C23CC4(C2)[C@H](CN(C)[C@@H]4c2ccccc2)C3c2ccc(C(F)(F)F)cc2)cc1 (stereo partly specified)	1	-52*	-5	0	1
CN1CCC(N(C)S(=O)(=O)c2ccc(NC(=O)COc3ccc(F)cc3)cc2)CC1	24	-26	7	0	-8
COc1ccc(Br)cc1S(=O)(=O)N1CCN(S(=O)(=O)c2ccc3c(c2)OCCO3)CC1	2	6	0	0	2
CC1CCN(C(=O)CN2c3ccc(Br)cc3-c3ccccc3S2(=O)=O)CC1	6	4	4	-1	0
CC(C)CN1C(=O)C(=O)N(CC(=O)c2ccc3c(c2)CCCC3)C1=O	1	0	10	1	-3
N#CC(C#N)=C1C=CC=CN1/C(=C\c1ccccc1Cl)C(=O)c1ccccc1	3	-50*	-11	2	-13
CCN(CC)c1ccc(/C=C/C(=O)c2ccc(Br)cc2)cc1	425*	-67*	-1	166*	-8
O=C(CSc1ccc(F)cc1)NC12CC3CC(CC(C3)C1)C2	0	0	6	0	9
CCn1c(CC(=O)Nc2ccccc2)nnc1SCc1nc2ccccc2c(=O)[nH]1	1	13	12	0	-4
Cc1ccc(NCc2ccc(O)c3ncccc23)cc1C	3	-13	-3	0	-4
COc1cc(Nc2nc3ccccc3c3nnc(C)n23)cc(OC)c1	3	-9	-3	0	-1
CCOc1ccc(NC2CCCCC2NS(=O)(=O)c2ccccc2)cc1 (stereo unspecified)	-1	-35*	0	-1	22
Cc1ccc(C2OC(=O)C=C2c2ccccc2)cc1 (stereo unspecified)	0	-3	2	0	-2
CCN(CCCC(=O)c1ccc(F)cc1)CCc1ccccc1	16	-36*	3	1	-5
CC(=O)Nc1ccc(NC(=O)CSc2nnc(NC(=O)C3CC(=O)N(c4ccc(F)cc4)C3)s2)cc1 (stereo unspecified)	4	2	4	1	0
O=C(Nc1cccc([N+](=O)[O-])c1)C1C2/C=C\CCCCC21 (stereo unspecified)	12	-34*	-9	0	-19
O=C(CSc1nc(-c2ccccc2)c(-c2ccccc2)o1)Nc1nnc(-c2ccccc2)s1	4	-22	50*	0	-9
CCOc1cc(/C=N/n2c(COc3ccccc3)n[nH]c2=S)ccc1O	102*	0	6	0	-4
CCCCOc1ccc(Cn2c(=O)oc3ccccc32)cc1	4	-39*!	-4	1	-4
O=C(/C=C/c1ccc2c(c1)OCO2)Nc1cc(S(=O)(=O)N2CCOCC2)ccc1N1CCOCC1	2	-47*	-2	0	-4
CCOC(=O)c1c(C)n(CCNC(C)=O)c2ccc(OC)cc12	0	-3	6	-1	-4
Cc1cc(C)c(C(=O)N2CCCC(Nc3ccc(F)cc3)C2)o1 (stereo unspecified)	1	-17	-8	0	-1
Nc1ccc(/C=C/C(=O)c2ccco2)cc1	72*	7	5	21	0
CCOC(=O)N1CCN(C(=O)c2nc3ccccc3s2)CC1	4	-34*	-1	0	4
SMILES	D1 ag	D1 antagonist	TRHR PAM	TRHR agonist	D1 potentiator
CCOC(=O)c1cc(OC(=O)c2cccc(C)c2)n(-c2ccccc2)n1	2	-3	8	0	-1
O=C(Nc1ccc2ccccc2c1)c1ccc(Cl)cc1Cl	2	9	-7	1	-1
COc1cc(OC)c(C(=O)N(Cc2ccco2)Cc2cccs2)cc1OC	1	-10	-3	-1	-4
COc1ccccc1NS(=O)(=O)c1cccc(NC(=O)Nc2ccccc2)c1	8	-33*	-5	-1	-13
COc1ccc(C)cc1NC(=O)CSc1nc2scc(C)c2c(=O)[nH]1	11	-31*	5	2	5
Cc1ccc(NC(=O)COC(=O)Cc2c[nH]c3ccccc23)cc1C	1	-75*	7	0	-4
COc1ccc(C)cc1NCc1cc(=O)oc2cc(-c3ccccc3)c(O)cc12	2	-30*	1	1	-1
Fc1ccc2[nH]c3c(N4CCc5ccccc5C4)ncnc3c2c1	16	-35*	-1	2	-12
O=C(/C=C/c1ccc(Cl)cc1Cl)NC(=S)Nc1ccccn1	3	-44*	1	1	-6
Cc1onc(-c2c(F)cccc2Cl)c1C(=O)NC1CCSC1=O (stereo unspecified)	2	1	2	0	-2
COc1ccc(OC)c(C(=O)c2coc3ccc(O)cc23)c1	5	-2	40*	-1	-1
O=C(NN=C1CCCCCC1)c1c[nH]c2ccccc12	-1	-46*	25	1	-11
COCCN1Cc2cccc(C(=O)Nc3ccc(C)c(F)c3)c2C1=O	1	-6	-8	3	-1
O=C(CSc1nc2c(oc3ccccc32)c(=O)n1Cc1ccco1)Nc1ccccc1	1	17	2	0	-5
Cc1ccccc1NC(=O)c1ccc(N(Cc2ccccc2)S(C)(=O)=O)cc1	9	-12	36*	0	0
O=C(CCC(=O)N1CCN(c2ccccc2F)CC1)N1CCN(c2ccccc2)CC1	9	-61*	11	0	-3
COc1ccccc1NS(=O)(=O)c1cccc(C(=O)NN=C2CCCCCC2)c1	1	-3	16	0	-2
O=C(NCc1ccc(Cl)cc1)c1ccc(CNS(=O)(=O)c2ccc(F)cc2)cc1	9	-2	3	0	-5
CCN(CC)c1nn2c(=O)c(C(=O)NCc3ccc(F)cc3)cnc2s1	0	3	6	0	-7
COC(=O)CNC(=O)CCc1nnc(C2(c3ccc(Cl)cc3)CCC2)o1	0	12	3	-1	-5
CC(C)CCNC(=O)CCCn1c(=O)c2cccn2c2ccccc21	7	-37*	12	0	-4
CCCCN(CC)C(=O)CSc1nc2n[nH]c(C)c2c(=N)n1-c1ccc(CC)cc1	4	-16	-6	-1	4
COc1ccc(-n2c(SCC(=O)N3CCCc4ccccc43)nc3c([nH]c4ccccc43)c2=O)cc1	0	-9	-2	0	-3
